These results are taken from PubChem BioAssay (NCI).

Molecules are shown by their SMILES. Compounds without any hit were thinned out: in the full panel of roughly 83,000, 20% have a hit.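 Testing used 96-well plates and a 48-hour single-concentration exposure. Example: -40 means 40% of the starting cells died.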 Values without a mark were called inactive. Active and inactive are the calls of the source.

The experiment concerns PC-3 prostate. Description: NCI-60 one-dose screen, 48 h (100 = growth as untreated, 0 = no growth, -100 = all killed). Conditions: 10 µM. As to the method: Growth inhibition of the PC-3 human tumor cell line is measured as a screen for anti-cancer activity. Cells are grown in 96 well plates and exposed to the test compound for 48 hours. Compounds are tested at a single concentration, which is 10^-5 M for most compounds. The reported endpoint is percent growth (GI% or GIPRCNT), where numbers from 0 - 100% represent growth inhibition, and numbers from -100% - 0 represent cell death. For example, a value of 40 represents 60% growth inhibition. A value of 0 means no net growth occurred over the course of the experiment. A value of -40 indicates 40% of cells at the beginning of the experiment died by the end of the experiment. A value of -100 means all cells are dead at the end of the experiment.
NCI-60 Human Tumor Cell Lines Screen was performed using the standard one-dose NCI protocol, which is described in more detail at https://dtp.cancer.gov/discovery_development/nci-60/default.htm.
Compounds with GIPRCNT values below 10 were considered active. Activity score was based on GIPRCNT using the following formula: […]
Score is 0 for GIPRCNT values of 100 or above, 50 for GIPRCNT values of 0, and 100 for GIPRCNT values of -100.
Take `O=C(/C=C/c1ccc(Cl)cc1Cl)c1nc2ccccc2n1Cc1ccc(F)cc1`: the growth is 29.4%.
As for `COP(=O)(CC(F)(F)C(F)(F)F)OC`, the growth was 69.5%.
For `CC(=O)Oc1ccccc1C(=O)NC([Se])=NC1CCCCC1`, the growth is 44.6%.
As for `COc1cc(OC)c(S(=O)(=O)N(CCCl)CCCl)cc1C(=O)/C=C/c1ccc(C)cc1`, the growth is 67.6%.
Consider `COCCOCCOCCOc1ccc(-n2cc(CCCN(CCNc3ccnc4cc(Cl)ccc34)C(=O)CCC(=O)O[C@@H]3O[C@@H]4OC5(C)CC[C@H]6[C@H](C)CC[C@@H]([C@H]3C)[C@@]46OO5)nn2)cc1`, for which the growth was 32.3%.
For `CCOP(=O)(OCC)C(NC(C)=O)C(=O)SCCN` (stereo not given), the growth is 116%.
The value for `O=C(/C=C/c1ccc(F)cc1)c1nc2ccccc2n1Cc1ccc(F)cc1` was 8.29% (active).
On to `CC[C@]12C=CCN3CC[C@@]4(c5ccc(OC)cc5N(C)[C@H]4[C@@](O)(C(=O)OC)[C@@H]1OC(=O)CCCC[P+](c1ccc(OC)cc1)(c1ccc(OC)cc1)c1ccc(OC)cc1)[C@@H]32`, for which the growth was -37.2% (active).
As to `Cc1c2oc3c(C)ccc(C(=O)N[C@@H]4C(=O)N[C@H](C(C)C)C(=O)N5CCC[C@H]5C(=O)N(C)CC(=O)N(C)[C@@H](C(C)C)C(=O)OC4C)c3nc-2c(C(=O)N[C@@H]2C(=O)N[C@H](C(C)C)C(=O)N3CC(=O)C[C@H]3C(=O)N(C)CC(=O)N(C)[C@@H](C(C)C)C(=O)OC2C)c(N)c1=O` (stereo not given in full), the growth was 1.32% (active).
Next, `O=C(/C=C/c1ccccc1Cl)c1nc2ccccc2n1Cc1ccc(F)cc1`: -57.3% (active); `O=C(NCCCCC(c1ccc(F)cc1)c1ccc(F)cc1)Nc1ccc([N+](=O)[O-])c(C(F)(F)F)c1`: -4.82% (active); `CC1=C(CCC=O)C2=C(C)C3(CC3)[C@@](C)(O)C(=O)C2=C1`: -40.6% (active).
With `O=C(/C=C/c1cccc(Br)c1)c1nc2ccccc2n1Cc1ccc(Br)cc1`, the growth is 0.947% (active).
With `CC(=C\C(=O)Oc1ccc2c3c1OC1C(O)CCC4(O)C(C2)N(CC2CCC2)CCC314)/C=C1\CCCc2ccccc21` (stereo not given), the growth was 40.8%.
As to `CC(C)N=C([Se])NC(=O)c1cccs1`, the growth was 8.44% (active).
Next, `O=C(/C=C/c1ccc(Cl)cc1)c1nc2ccccc2n1Cc1ccc(Br)cc1`: 36.6%.
The value for `CC1=C(C=O)C2=C(C)C3(CC3)[C@@](C)(O)C(=O)C2=C1` was 26.1%; that for `COc1ccc2cc([C@H](C)C(=O)[Se]CCC#N)ccc2c1` was -10.1% (active).
In the case of `CCOP(=O)(CC(F)(F)C(F)(F)F)OCC`, the growth was 63.8%.
On to `CC1=C2C(=C[C@@](C)(COP(=O)(Oc3ccccc3)Oc3ccccc3)[C@@H]2O)C(=O)[C@@](C)(O)C12CC2`, for which the growth is -31% (active).
Next, `C#CC[Se]C(=O)c1ccc(C(=O)[Se]CC#C)s1`: 44.9%; `C[C@H]1[C@@H](CC(=O)N[C@@H](Cc2coc3ccccc23)B(O)O)O[C@@H]2OC3(C)CC[C@H]4[C@H](C)CC[C@@H]1[C@@]24OO3`: -25.6% (active); `CC[C@]12C=CCN3CC[C@@]4(c5ccc(OC)cc5N(C)[C@H]4[C@@](O)(C(=O)OC)[C@@H]1OC(=O)CCCC[P+](C1CCCCC1)(C1CCCCC1)C1CCCCC1)[C@@H]32`: 3.69% (active).
Next, `COC(=O)c1ccc(-n2cc(CCCN(CCNc3ccnc4cc(Cl)ccc34)C(=O)CCC(=O)O[C@@H]3O[C@@H]4OC5(C)CC[C@H]6[C@H](C)CC[C@@H]([C@H]3C)[C@@]46OO5)nn2)cc1`: 39.7%.
Turning to `O=C(/C=C/c1ccccc1)c1nc2ccccc2n1Cc1ccc(Br)cc1`, the growth was -31% (active).
Take `Cc1ccc2[nH]c(=S)n(-c3ccc(F)cc3)c(=O)c2c1`: the growth was 90%.
The value for `CC12OOC(C)(OO1)C2CCC(=O)NCCCNc1ccnc2cc(Cl)ccc12` (stereo not given) was 84.1%; that for `COc1cc2cc(C(=O)N3C[C@@H](CCl)c4c3cc(OC(=O)N3CCN(C(=O)CCC(=O)N5CCN(C)CC5)[C@@H]5CSSC[C@@H]53)c3ccccc43)[nH]c2c(OC)c1OC` was -10.5% (active); that for `C[C@H]1[C@H](OC(=O)CCC(=O)Nc2cnccn2)O[C@@H]2OC3(C)CC[C@H]4[C@H](C)CC[C@@H]1[C@@]24OO3` was 36.6%.
The value for `COc1cc(OC)c(S(=O)(=O)N(CCCl)CCCl)cc1C(=O)/C=C/c1cc(OC)c(OC)c(OC)c1` was 10.3%.
The value for `CC(C)N=C([Se])NC(=O)c1ccccc1` was -21.8% (active); that for `O=C(/C=C/c1ccco1)c1nc2ccccc2n1Cc1ccc(F)cc1` was 65.6%; that for `COc1ccc(OC)c(/C=C/C(=O)c2nc3ccccc3n2Cc2ccc(F)cc2)c1` was 0.247% (active).
As to `C=CCN=C([Se])NC(=O)c1ccc2c(c1)OCO2`, the growth is 40.1%.
For `O=C(NC([Se])=NC1CCCCC1)c1ccccc1`, the growth is 51.3%.
`N#C[Se]CC(=O)Nc1cccc(C(F)(F)F)c1`: the growth was 26.8%.
On to `C#CCCCN(CCNc1ccnc2cc(Cl)ccc12)C(=O)CCC(=O)O[C@@H]1O[C@@H]2OC3(C)CC[C@H]4[C@H](C)CC[C@@H]([C@H]1C)[C@@]24OO3`, for which the growth is 37%.
For the compound `O=C(/C=C/c1ccco1)c1nc2ccccc2n1Cc1ccc(Br)cc1`, the growth was 34.2%.
Next, `CC12CCC3(CCC(=O)NCCCNc4ccnc5cc(Cl)ccc45)[C@@](C)(OO[C@]3(C)O1)O2`: 28.3%.
Next, `COCCOCCOCCOc1ccc(-n2cc(-c3ccc(O[C@H]4O[C@@H]5OC6(C)CC[C@H]7[C@H](C)CC[C@@H]([C@H]4C)[C@@]57OO6)cc3)nn2)cc1`: 28%.
